“And” between values parts separate entries of the source, which are not always exact repeats. Equal entries are not always repeated. A number with no mark means an inactive call. Where a call stands in place of a potency, no number is given. The source made the active and inactive calls. The call rests on the fitted dose curve.
These compounds were tested against Gonadotropin-releasing hormone receptor (Homo sapiens) (UniProt P30968) (assay: Human gonadotropin-releasing hormone receptor (GnRHR) small molecule agonists, calcium flux assay in GnRHR-HEK293 cells (AID 1920063; further: nearly all actives have a fitted effect of over 35% in size)). Conditions: calcium flux fluorescence, agonist mode; series mostly up to 57.6 µM; activity change: at the top concentration.
Chain of Gonadotropin-releasing hormone receptor (Homo sapiens) (P30968 whole entry, looked up): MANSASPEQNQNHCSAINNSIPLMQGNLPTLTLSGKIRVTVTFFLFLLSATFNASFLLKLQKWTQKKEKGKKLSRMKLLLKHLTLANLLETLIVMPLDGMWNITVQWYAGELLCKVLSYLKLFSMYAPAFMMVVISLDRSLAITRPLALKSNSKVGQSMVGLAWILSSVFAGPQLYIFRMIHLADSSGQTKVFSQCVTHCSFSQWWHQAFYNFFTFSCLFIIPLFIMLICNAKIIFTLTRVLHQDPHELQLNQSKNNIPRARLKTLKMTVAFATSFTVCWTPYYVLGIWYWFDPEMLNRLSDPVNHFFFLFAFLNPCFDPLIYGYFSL
Procedure, shortened: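 Agonist mode: compounds at 15 concentrations, in triplicate, went onto calcium dye-loaded GnRHR-HEK293 cells. Intracellular calcium was then followed as 480/540 nm fluorescence at 1 s intervals over 3 min.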
With `C=CC=O` the “activity change” value was -1.62%.
In the case of `CCC(C)(C#N)N=NC(C)(C#N)CC` (configuration not stated), the “activity change” value is reported as -0.173%.
For `c1nc[nH]n1`, the Potency was “inactive”.
`c1ccc(Nc2ccc3ccccc3c2)cc1` was tested, and the Potency was “inactive”.
`Nc1cccnc1` was tested, and the Potency was “inactive”.
For `Clc1ccccc1Cl`, the Potency was “inactive”.
In the case of `CCN(CC)C(=S)S`, the Potency is reported as “inactive”.
For `CC(C)Nc1nc(Cl)nc(NC(C)C)n1`, the Potency was “inactive”.
`Nc1ccc(-c2ccc(N)c(N)c2)cc1N` was tested, and the Potency was “inactive”.
With `CC(C)OS(C)(=O)=O` the “activity change” value was -0.489%.
With `CCCCOC(=O)c1ccccc1C(=O)O` the “activity change” value was -0.42%.
`CC(=O)[O][Hg][c]1ccccc1` was tested, and the Potency was 34.4 µM (active) and 24.5 µM (active).
In the case of `CCCCCCCCCl`, the Potency is reported as “inactive”.
With `C#CCOS(=O)OC1CCCCC1Oc1ccc(C(C)(C)C)cc1` (configuration not stated) the Potency was “inactive”.
With `O=S(=O)(O)OOS(=O)(=O)O` the Potency was “inactive”.
In the case of `CC(C)C#N`, the Potency is reported as “inactive”.
For `CCOC(=O)CC(SP(=O)(OC)OC)C(=O)OCC` (configuration not stated), the Potency was “inactive”.
With `CCCCCON=O` the “activity change” value was 0.947%.
For `FC(F)(F)c1ccc(Cl)cc1`, the Potency was “inactive”.
`COP(=S)(OC)Oc1ccc([N+](=O)[O-])cc1` was tested, and the Potency was “inactive”.
In the case of `CCCCCCCCC(=O)NCc1ccc(O)c(OC)c1`, the Potency is reported as “inactive”.
In the case of `COc1c(C(C)(C)C)cc([N+](=O)[O-])c(C)c1[N+](=O)[O-]`, the “activity change” value is reported as 0.45%.
`Cc1ccc(N)cc1` was tested, and the Potency was “inactive”.
For `CCCCCCCCCCCCCCCC[N+](C)(C)C`, the Potency was 13.3 µM (active) and 30.9 µM (active) and 12 µM (active).
`CCc1cnc(C2=NC(C)(C(C)C)C(=O)N2)c(C(=O)O)c1` (configuration not stated) was tested, and the Potency was “inactive”.
With `COP(=S)(OC)Oc1ccc(Sc2ccc(OP(=S)(OC)OC)cc2)cc1` the Potency was “inactive”.
With `CC(=O)CCC(C)=O` the “activity change” value was 0.294%.
Potency means the concentration at half of the fitted maximal effect.
